Measurements as given in PubChem BioAssay (NCI).
The panel holds about 79,000 compounds, 15% with a hit somewhere; the sample as a whole holds those more often. Calls of active or inactive are those of the source. Cut-off read from the data, not from the text of the source: active = growth inhibition above about 70%; inactive = the rest.

How the values were obtained:
[1] = NCI Yeast Anticancer Drug Screen. Data for the rad52 strain (AID 147);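 note: 0% = growth of vehicle-treated control cultures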; conditions: S. cerevisiae rad52 mutant growth inhibition, active compounds read high
Outline: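 Screen used a yeast mutant impaired in DNA repair. After compound exposure, growth was measured. Values reflect inhibition compared with vehicle-treated cells.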

[2] = NCI Yeast Anticancer Drug Screen. Data for the wt1 strain (AID 149);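 note: 0% = growth of vehicle-treated wt1 cultures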; conditions: S. cerevisiae wt1 strain (SPY 50644) growth inhibition, active compounds read high
Outline: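 wt1 strain grown with compound or vehicle; inhibition taken from the growth difference.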

[3] = NCI Yeast Anticancer Drug Screen. Data for the rad50EPP+ strain (AID 151);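 note: 0% = growth of vehicle-treated control cultures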; conditions: S. cerevisiae rad50 mutant strain, active compounds read high
Outline: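 Exposing the rad50EPP+ strain to each compound, growth was compared with vehicle-only cultures to give inhibition.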

[4] = NCI Yeast Anticancer Drug Screen. Data for the mgt1 strain (AID 153); conditions: S. cerevisiae mgt1 mutant growth inhibition, active compounds read high
Outline: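 Genetically defined yeast (mgt1) treated with compound; inhibition of growth expressed against vehicle-treated controls.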

[5] = NCI Yeast Anticancer Drug Screen. Data for the rad50 strain (AID 155);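 note: 0% = growth of vehicle-only cultures of the same strain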; conditions: S. cerevisiae rad50 strain growth inhibition, active compounds read high
Outline: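 DNA repair mutant yeast, compound exposure, growth read-out; inhibition is taken relative to vehicle.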

[6] = NCI Yeast Anticancer Drug Screen. Data for the mec2-1 strain (AID 157); conditions: S. cerevisiae mec2-1 strain, active compounds read high
Outline: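 Readout is yeast growth inhibition, normalised to vehicle-treated controls, in the mec2-1 strain exposed to compound.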

[7] = NCI Yeast Anticancer Drug Screen. Data for the rad14 strain (AID 159);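 note: 0% = growth of vehicle-treated control cultures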; conditions: S. cerevisiae rad14 strain growth inhibition, active compounds read high
Outline: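 DNA repair-defective yeast, compound-exposed; % growth inhibition derived by comparison with vehicle-treated controls.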

[8] = NCI Yeast Anticancer Drug Screen. Data for the sgs1 mgt1 strain (AID 161);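 note: 0% = growth of cultures given vehicle only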; conditions: S. cerevisiae sgs1 mgt1 strain, active compounds read high
Outline: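 Percent growth inhibition was derived by comparing compound-exposed mutant yeast with vehicle-exposed cultures. The strain carries alterations in DNA damage repair.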

[9] = NCI Yeast Anticancer Drug Screen. Data for the CLN2oe strain (AID 163);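 note: 0% = growth of vehicle-only control cultures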; conditions: S. cerevisiae CLN2oe strain, active compounds read high
Outline: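 Values reflect how much compound exposure reduced yeast growth, referenced to vehicle-exposed cells. Assay organism is a strain with a defined genetic change affecting cell-cycle control.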

[10] = NCI Yeast Anticancer Drug Screen. Data for the cln2 rad14 strain (AID 165);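 note: 0% = growth equal to vehicle treated cultures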; conditions: S. cerevisiae cln2 rad14 strain, active compounds read high
Outline: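 Relative to vehicle controls, growth inhibition of compound-treated cln2 rad14 yeast was recorded.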

[11] = NCI Yeast Anticancer Drug Screen. Data for the bub3 strain (AID 167); conditions: S. cerevisiae bub3 mutant strain, active compounds read high
Outline: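 In this screen, a yeast mutant lacking normal mitotic checkpoint function is challenged with compound. Relative growth versus vehicle gives the inhibition value.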

[12] = NCI Yeast Anticancer Drug Screen. Data for the wt2 strain (AID 169);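 note: 0% = growth of vehicle-treated yeast cultures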; conditions: S. cerevisiae wt2 strain growth inhibition, active compounds read high
Outline: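 Values express reduction in yeast growth under compound treatment, referenced to vehicle-treated cells.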

[13] = NCI Yeast Anticancer Drug Screen. Data for the mlh1 strain (AID 171);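 note: 0% = growth of vehicle-treated control cultures of the same strain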; conditions: S. cerevisiae mlh1 strain growth inhibition, active compounds read high
Outline: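 Steps: expose the defined-mutant yeast strain to compound; expose a parallel culture to vehicle; measure growth; express compound effect as inhibition relative to the vehicle culture.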

[14] = NCI Yeast Anticancer Drug Screen. Data for the sgs1 strain (AID 173);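 note: 0% = growth of vehicle-only control cultures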; conditions: S. cerevisiae sgs1 mutant, active compounds read high
Outline: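 Treat defined-mutant yeast with compound; measure growth; calculate inhibition relative to vehicle-treated cells.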

[15] = NCI Yeast Anticancer Drug Screen. Data for the mlh1 rad18 strain (AID 175); conditions: S. cerevisiae mlh1 rad18 strain growth inhibition, active compounds read high
Outline: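 Test agents were incubated with a yeast strain of defined genotype (DNA damage repair defect). Inhibition of growth was derived by comparison with vehicle-exposed cultures.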

[16] = NCI Yeast Anticancer Drug Screen. Data for the rad18 strain (AID 177); conditions: S. cerevisiae rad18 mutant growth inhibition, active compounds read high
Outline: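 A genetically defined yeast mutant impaired in DNA damage repair was treated with test compounds, then its growth was measured against cultures receiving vehicle alone.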

[17] = at 5.0 µM (retest, dose inferred, filed as 0.5)
[18] = at 50.0 µM (retest, dose inferred, filed as 5.0)

Measured: growth inhibition

O=C(Nc1ccc(Cl)cc1)OCC#CCCl
inactive: [1]; at 1.2 µM 5% | [1]; at 3.7 µM -1% | [1]; at 11.0 µM 15% | [1]; at 33.0 µM 16% | [1]; at 100.0 µM 27% | [2]; at 1.2 µM -1% | [2]; at 3.7 µM 1% | [2]; at 11.0 µM 12% | [2]; at 33.0 µM 10% | [2]; at 100.0 µM 9% | [5]; at 1.2 µM -4% | [5]; at 3.7 µM -9% | [5]; [17] 8% | [5]; at 11.0 µM -6% | [5]; at 33.0 µM 15% | [5]; [18] 7% | [5]; at 50.0 µM 10.9% | [5]; at 100.0 µM 28% | [6]; at 1.2 µM 3% | [6]; at 3.7 µM 3% | [6]; [17] 6% | [6]; at 11.0 µM 4% | [6]; at 33.0 µM 2% | [6]; [18] 18% | [6]; at 50.0 µM 2.65% | [6]; at 100.0 µM 8% | [7]; at 1.2 µM 3% | [7]; at 3.7 µM 12% | [7]; at 11.0 µM -5% | [7]; at 33.0 µM -4% | [7]; at 100.0 µM 24% | [9]; at 1.2 µM -6% | [9]; at 3.7 µM -3% | [9]; at 11.0 µM -3% | [9]; at 33.0 µM 1% | [9]; at 100.0 µM 2% | [10]; [17] 5% | [10]; [18] 7% | [10]; at 50.0 µM -19.2% | [11]; at 1.2 µM -1% | [11]; at 3.7 µM 3% | [11]; [17] 4% | [11]; at 11.0 µM 4% | [11]; at 33.0 µM 3% | [11]; [18] 23% | [11]; at 50.0 µM 18.1% | [11]; at 100.0 µM 1% | [15]; [17] 9% | [15]; [18] 46% | [15]; at 50.0 µM 6.8% | [16]; at 1.2 µM -5% | [16]; at 3.7 µM 6% | [16]; at 11.0 µM 11% | [16]; at 33.0 µM 10% | [16]; at 100.0 µM 52%
active: [3]; at 1.2 µM 76% | [3]; at 3.7 µM 92% | [3]; at 11.0 µM 97% | [3]; at 33.0 µM 98% | [3]; at 100.0 µM 98% | [4]; at 1.2 µM 89% | [4]; at 3.7 µM 96% | [4]; at 11.0 µM 98% | [4]; at 33.0 µM 98% | [4]; at 100.0 µM 98% | [8]; [17] 96% | [8]; [18] 98% | [8]; at 50.0 µM 96.7% | [12]; at 1.2 µM 95% | [12]; at 3.7 µM 98% | [12]; at 11.0 µM 99% | [12]; at 33.0 µM 99% | [12]; at 100.0 µM 99% | [13]; at 1.2 µM 83% | [13]; at 3.7 µM 94% | [13]; at 11.0 µM 97% | [13]; at 33.0 µM 98% | [13]; at 100.0 µM 98% | [14]; at 1.2 µM 93% | [14]; at 3.7 µM 96% | [14]; at 11.0 µM 98% | [14]; at 33.0 µM 98% | [14]; at 100.0 µM 98%
